For 14 compounds, growth results are on record in PubChem BioAssay (NCI).

This is part of a sample that, as a whole, favours compounds with a hit. Of some 83,000 tested, about 20% had one in any assay.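 Compound tested at a single concentration for 48 hours in 96-well plates; a percent growth value below 10 was scored as active.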 Unmarked numbers belong to inactive results. The source made the active and inactive calls.

What all share (test): NCI-60 one-dose screen, 48 h (100 = growth as untreated, 0 = no growth, -100 = all killed)
What all share (conditions): 10 µM unless noted

Assay [1] has as its system SR leukemia.
For assay [2], the system named is RPMI-8226 leukemia.
Assay [3] concerns OVCAR-8 ovarian.
Assay [4] has as its system OVCAR-5 ovarian.
The test system of assay [5] is OVCAR-4 ovarian.
The subject of assay [6] is SK-OV-3 ovarian.
Assay [7] relates to IGROV1 ovarian.
Assay [8] concerns HS 578T breast.
Assay [9] deals with NCI/ADR-RES ovarian.
The test system of assay [10] is OVCAR-3 ovarian.

Take `COC1=CC(c2ccc[nH]2)=N/C1=C\c1[nH]c(C)c(C(=O)CCCCC(=O)Oc2ccc3c(c2)CCC2C3CC[C@]3(C)[C@@H](O)CC[C@@H]23)c1C` (stereo partly specified): the growth was 23.2% in assay [1]; 45% in assay [2]; 70.8% in assay [3]; 65.6% in assay [4]; 48.6% in [5]; 90% in [6]. The growth was 70.7% in assay [7], 54.3% in [8] and 82.4% in [9].

Turning to `COc1cc(C(=O)OCCCCCCCCCCC[P+](c2ccccc2)(c2ccccc2)c2ccccc2)ccc1O`, the growth in assay [1] is -58.7% (active); in assay [2] it was -9.32% (active); in [3] it was -62% (active); in [4], 22.6%; in assay [5], -11.2% (active); in [6] it was -1.8% (active). Moreover, the results for the growth in assay [7], in assay [8] and in assay [9] were 11.6%, -13.3% (active) and 50.6%, respectively.

On to `CCCOC(=O)C1(O)CCCC1`, for which the growth is 94.4% in assay [1]; 96.5% in [2]; 102% in [3]; 87.2% in assay [4]; 102% in assay [5]; 111% in [6]. Also, the growth in [7] was 107%; in [10], 129%; in assay [9] it was 108%.

`CC(=O)Oc1cccc(OC(C)=O)c1OC(C)=O`: the growth is 89.6% in assay [1]; 105% in assay [2]; 106% in assay [3]; 99.9% in assay [4]; 105% in [5]; 87% in assay [6]. The growth in [7] is 101%; in assay [10], 111%; in [9] it was 108%.

As to `COc1ccccc1CNCCCN1C(=O)c2ccc3c4c(ccc(c24)C1=O)C(=O)N(CCCNCCCCNCCCCN)C3=O`, the growth in assay [1] is 2.93% (active); in assay [2], 17.3%; in assay [3], -18.2% (active); in assay [4], 24.5%; in [5] it was -33.8% (active); in [6] it was 28%. In addition, the growth in assay [7] is -57.8% (active); in assay [10], 1.36% (active); in assay [9], 62.2%.

In the case of `Clc1nc(-c2cccnc2)nc2sc3c(c12)CCCCCC3`, the growth in assay [1] is 87.6%; in assay [2], 96.9%; in assay [3], 103%; in [4], 102%; in assay [5], 97.1%; in [6], 102%. Also, the growth is 107% in [7], 109% in assay [8] and 106% in [9].

Turning to `CCCCCc1c(C)[nH]c(/C=c2\[nH]/c(=C3/C=c4ccccc4=N3)cc2OC)c1C`, the growth is -20.3% (active) in assay [1]; -49.5% (active) in assay [2]; -41.9% (active) in assay [3]; -7.96% (active) in assay [4]; 4.16% (active) in [5]; -17.2% (active) in assay [6]. The growth is -4.01% (active) in [7], -37.1% (active) in [8] and -20.6% (active) in [9].

As for `CCn1cc(C(=O)O)c(=O)c2cc(F)c(N3CCN(S(=O)(=O)c4ccc(OC)c(OC)c4)CC3)cc21`, the growth in assay [1] is 88.3%; in assay [2] it was 99.3%; in assay [3], 102%; in assay [4] it was 102%; in [5], 110%; in [6], 135%. The growth was 108% in assay [7], 109% in assay [10] and 107% in assay [9].

Turning to `Clc1ccc(/C=C/c2nc(N3CCOCC3)c3nc(Cl)c(Cl)cc3n2)cc1`, the growth in assay [1] was 98%; in [2] it was 102%; in assay [3] it was 108%; in [4] it was 110%; in [5], 128%; in assay [6], 105%. For the same compound, the values for the growth in assay [7], in assay [8] and in assay [9] were 117%, 104% and 98.5%, respectively.

Consider `Cc1cccc(NC(=O)c2sc3nc4c(cc3c2N)CCCC4)c1`, for which the growth in [1] is 17.3%; in assay [2] it was 12.7%; in assay [3], 52.1%; in assay [4] it was 64.9%; in assay [5], 71.7%; in assay [6] it was 44%. The growth in assay [7] was 54.6%; in [8] it was 59.5%; in assay [9], 11.1%.

Regarding `COc1cc(C2C=C(C)N=C3SC=C(C)N32)cc(OC)c1OC` (stereo unspecified), the growth was -6.27% (active) in [1]; -26.3% (active) in assay [2]; 9.1% (active) in assay [3]; -45.8% (active) in assay [4]; 12.6% in [5]; -5.5% (active) in [6]. The growth was -49.8% (active) in assay [7], 2% (active) in assay [8] and 19.5% in [9].

Regarding `CC[C@]1(O)C[C@@H]2CN(Cc3c([nH]c4ccccc34)[C@@](C(=O)OC)(c3cc4c(cc3OC)N(C)[C@H]3[C@@](O)(C(=O)OC)[C@H](OC(C)=O)[C@]5(CC)[C@@H]6C[C@@H]6CN6CC[C@]43[C@@H]65)C2)C1`, the growth in assay [1] was 2.3% (active); in [2] it was 48.8%; in [3] it was 11.9%; in [4] it was 51%; in assay [5], 34.9%; in assay [6], 15.2%. The growth in assay [7] is 37.2%; in [8] it was 16.8%; in [9], 93.8%.

In the case of `COc1ccc(/C=C2\C(=O)N(C(=O)c3csc(NC(C)=O)n3)N=C2C)cc1`, the growth was 82.2% in assay [1]; 98.4% in assay [2]; 96% in assay [3]; 110% in assay [4]; 109% in assay [5]; 100% in assay [6]. Besides, the growth in assay [7] was 95.9%; in [8] it was 111%; in [9], 105%.

For the compound `COc1cc(Cn2c(SCCC(=O)Nc3ccc(F)cc3)nc3ccccc3c2=O)cc(OC)c1OC`, the growth was 56.7% in [1]; 74.9% in assay [2]; 84.1% in assay [3]; 94.1% in [4]; 85% in assay [5]; 95% in [6]. For the same compound, the growth was 77.8% in assay [7], 86.2% in assay [8] and 83.5% in assay [9].
